PubChem BioAssay (EPA / NIEHS)
The source made the active and inactive calls. Rule for the calls: active = hit-call score of the fitted dose curve at least 0.9, where 1 is the maximum; inactive = score below 0.9.

Test system: not listed separately
Assay: ATG_SREBP_CIS: Attagene CIS-FACTORIAL HepG2 Assay for human Sterol Regulatory Element Binding (SREBP) (AID 2282962)
Settings: HepG2 Attagene cis-factorial SREBP reporter, mRNA; actives raise or lower the signal
Method in brief: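 HepG2 cells transiently transfected with multiplexed cis-element reporter units report endogenous transcription factor activity. After 24 h of chemical exposure, reporter mRNA was quantified by RT-PCR, 6-FAM labelling, HpaI digestion and capillary electrophoresis; bidirectional fits used DMSO as baseline.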
With `C[N+]1(C)CCCCC1` the outcome was “inactive”.
With `CNC(=O)ON=C(SC)C(=O)N(C)C` the AC50 was 50 µM (active).
For `COP(=O)(NC(C)=O)SC` (centres undefined), the outcome was “inactive”.

Target: Signal transducer and activator of transcription 3 (Homo sapiens) (UniProt P40763)
Sequence (P40763 whole entry, looked up): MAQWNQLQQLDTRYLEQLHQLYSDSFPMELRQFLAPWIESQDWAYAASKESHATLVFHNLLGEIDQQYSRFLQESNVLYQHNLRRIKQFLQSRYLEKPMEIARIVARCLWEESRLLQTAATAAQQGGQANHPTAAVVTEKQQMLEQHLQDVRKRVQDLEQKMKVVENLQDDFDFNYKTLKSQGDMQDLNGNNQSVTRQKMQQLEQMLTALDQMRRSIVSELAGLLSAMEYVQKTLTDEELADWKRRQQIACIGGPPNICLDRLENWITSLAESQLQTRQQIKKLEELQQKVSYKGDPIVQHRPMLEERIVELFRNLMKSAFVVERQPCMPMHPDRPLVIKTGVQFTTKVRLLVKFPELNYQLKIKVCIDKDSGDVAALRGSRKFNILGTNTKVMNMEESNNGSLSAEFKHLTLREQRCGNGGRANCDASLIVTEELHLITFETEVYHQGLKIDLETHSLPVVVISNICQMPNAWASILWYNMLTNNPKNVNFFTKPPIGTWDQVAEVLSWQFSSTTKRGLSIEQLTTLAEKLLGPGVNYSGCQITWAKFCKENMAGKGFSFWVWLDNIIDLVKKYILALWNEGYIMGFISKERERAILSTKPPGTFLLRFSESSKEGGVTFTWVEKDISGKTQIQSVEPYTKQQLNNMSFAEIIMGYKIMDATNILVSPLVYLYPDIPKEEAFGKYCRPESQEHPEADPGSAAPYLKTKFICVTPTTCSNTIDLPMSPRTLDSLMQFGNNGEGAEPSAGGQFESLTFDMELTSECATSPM
Assay: ATG_STAT3_CIS: Attagene CIS-FACTORIAL HepG2 Assay for human Signal Transducer and Activator of Transcription 3 (STAT3) (AID 2282963)
Settings: HepG2, Attagene cis-factorial STAT3 reporter transcription; actives raise or lower the signal
Method in brief: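 HepG2 cells transiently transfected with multiple cis-element-driven reporter units report endogenous transcription factor activity. After 24 h compound exposure, reporter mRNA is measured by RT-PCR, 6-FAM labelling, HpaI digestion and capillary electrophoresis. Fitted bidirectionally versus DMSO.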
In the case of `CCOP(=O)(SC(C)CC)N1CCSC1=O` (centres undefined), the outcome is reported as “inactive”.
In the case of `CCCCOC(=O)[C@@H](C)Oc1ccc(Oc2ccc(C#N)cc2F)cc1`, the outcome is reported as “inactive”.
With `CC(=NC#N)N(C)Cc1ccc(Cl)nc1` the outcome was “inactive”.
With `CCc1cccc(C)c1N(C(=O)CCl)C(C)COC` (centres undefined) the outcome was “inactive”.
With `COc1cc(OC)nc(Sc2cccc(Cl)c2C(=O)O)n1` the outcome was “inactive”.
With `CON=C(C(=O)OC)c1ccccc1CON=C(C)c1cccc(C(F)(F)F)c1` the outcome was “inactive”.
With `CC1=NNC(=O)N(/N=C/c2cccnc2)C1` the outcome was “inactive”.
For `S=C1NCCN1`, the outcome was “inactive”.
With `CC(C)=CC1C(C(=O)OCN2C(=O)C3=C(CCCC3)C2=O)C1(C)C` (centres undefined) the outcome was “inactive”.
With `CC(C1CC1)C(O)(Cn1cncn1)c1ccc(Cl)cc1` (centres undefined) the outcome was “inactive”.
For `C#CC(C)(C)NC(=O)c1cc(Cl)cc(Cl)c1`, the outcome was “inactive”.
With `CCC(=O)Nc1ccc(Cl)c(Cl)c1` the outcome was “inactive”.
With `O=C(O)c1cc(Oc2ccc(C(F)(F)F)cc2Cl)ccc1[N+](=O)[O-]` the outcome was “inactive”.
In the case of `CCOP(=S)(OCC)SCCSCC`, the outcome is reported as “inactive”.
For `CCc1cnc(C2=NC(C)(C(C)C)C(=O)N2)c(C(=O)O)c1` (centres undefined), the outcome was “inactive”.
In the case of `CCOP(=S)(Oc1cnc(C(C)(C)C)nc1)OC(C)C` (centres undefined), the outcome is reported as “inactive”.
In the case of `CCOP(=S)(OCC)OC(Cl)C(Cl)(Cl)Cl` (centres undefined), the outcome is reported as “inactive”.
In the case of `CN(C)C(=O)Nc1cccc(C(F)(F)F)c1`, the outcome is reported as “inactive”.
In the case of `CNC(=O)ON=C(C)SC`, the outcome is reported as “inactive”.
For `CCCOc1nn(C(=O)NS(=O)(=O)c2ccccc2C(=O)OC)c(=O)n1C`, the outcome was “inactive”.
In the case of `CCOC(=O)COc1cc(-c2nn(C)c(OC(F)F)c2Cl)c(F)cc1Cl`, the outcome is reported as “inactive”.
For `CCOP(=S)(OCC)Oc1ccc([N+](=O)[O-])cc1`, the outcome was “inactive”.
For `CC[C@H](C)[C@H]1O[C@]2(C=C[C@@H]1C)C[C@@H]1C[C@@H](C/C=C(\C)[C@@H](O[C@H]3C[C@H](OC)[C@@H](O[C@H]4C[C@H](OC)[C@@H](NC)[C@H](C)O4)[C@H](C)O3)[C@@H](C)/C=C/C=C3\CO[C@@H]4[C@H](O)C(C)=C[C@@H](C(=O)O1)[C@]34O)O2`, the outcome was “inactive”.
With `CN(C)[C@@H]1C(=O)C(C(N)=O)=C(O)[C@@]2(O)C(=O)C3=C(O)c4c(O)cccc4[C@@](C)(O)[C@H]3[C@H](O)[C@@H]12` the outcome was “inactive”.
With `CCNc1nc(Cl)nc(NC(C)(C)C#N)n1` the outcome was “inactive”.
In the case of `CC(C)[C@H](C(=O)O[C@H](C#N)c1cccc(Oc2ccccc2)c1)c1ccc(Cl)cc1`, the outcome is reported as “inactive”.
In the case of `CCOP(=S)(OCC)Oc1ccc2c(C)c(Cl)c(=O)oc2c1`, the outcome is reported as “inactive”.
For `CSc1nc(NC(C)C)nc(NC(C)C)n1`, the outcome was “inactive”.
With `COP(=O)(OC)SCn1c(=O)oc2cc(Cl)cnc21` the outcome was “inactive”.
With `CN(C)NC(=O)CCC(=O)O` the outcome was “inactive”.
For `Cc1nn(-c2cc(NS(C)(=O)=O)c(Cl)cc2Cl)c(=O)n1C(F)F`, the outcome was “inactive”.
With `CCCCN(CC)c1c([N+](=O)[O-])cc(C(F)(F)F)cc1[N+](=O)[O-]` the outcome was “inactive”.
With `CCC(=NOC/C=C/Cl)C1=C(O)CC(C2CCOCC2)CC1=O` (centres undefined) the outcome was “inactive”.
In the case of `C[N+]1(C)CCCCC1`, the outcome is reported as “inactive”.
With `CNC(=O)ON=C(SC)C(=O)N(C)C` the outcome was “inactive”.
With `COP(=O)(NC(C)=O)SC` (centres undefined) the outcome was “inactive”.
